# Only some compounds are listed: those with a hit (about 11% of all), similar ones and a draw of the others.
# Luciferase inh – Photinus pyralis luciferase inhibition; P08659; purified P. pyralis luciferase, luminescence, biochemical; Potency, µM (top dose mostly 115 µM), actives largely listed as inhibitors; 76,000 compounds, 2.5% hits; further: nearly all actives have a fitted effect of over 65% in size
#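 Luminescence read by CCD imager after adding enzyme (10nM final) to wells holding compound, titrated in qHTS. Substrates 10uM each D-luciferin and ATP; buffer 50mM Tris acetate pH 7.5, 10mM Mg acetate, Tween-20, BSA.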
# NPR1 antag – antagonists of human natriuretic peptide receptor Npr1. Potency, µM (titrated, usually from 46.3 µM), without a hit: at the highest dose activity change, negative = inhibition, usual class: inhibitors. 76,000 compounds, 1.6% hits. P16066. HEK293 hNpr1 GloSensor cGMP, ANP-stimulated luminescence. AID 1347048; calls by dose curve; further: nearly all actives have a fitted effect of over 60% in size
# Target sequence (P16066 whole entry, looked up): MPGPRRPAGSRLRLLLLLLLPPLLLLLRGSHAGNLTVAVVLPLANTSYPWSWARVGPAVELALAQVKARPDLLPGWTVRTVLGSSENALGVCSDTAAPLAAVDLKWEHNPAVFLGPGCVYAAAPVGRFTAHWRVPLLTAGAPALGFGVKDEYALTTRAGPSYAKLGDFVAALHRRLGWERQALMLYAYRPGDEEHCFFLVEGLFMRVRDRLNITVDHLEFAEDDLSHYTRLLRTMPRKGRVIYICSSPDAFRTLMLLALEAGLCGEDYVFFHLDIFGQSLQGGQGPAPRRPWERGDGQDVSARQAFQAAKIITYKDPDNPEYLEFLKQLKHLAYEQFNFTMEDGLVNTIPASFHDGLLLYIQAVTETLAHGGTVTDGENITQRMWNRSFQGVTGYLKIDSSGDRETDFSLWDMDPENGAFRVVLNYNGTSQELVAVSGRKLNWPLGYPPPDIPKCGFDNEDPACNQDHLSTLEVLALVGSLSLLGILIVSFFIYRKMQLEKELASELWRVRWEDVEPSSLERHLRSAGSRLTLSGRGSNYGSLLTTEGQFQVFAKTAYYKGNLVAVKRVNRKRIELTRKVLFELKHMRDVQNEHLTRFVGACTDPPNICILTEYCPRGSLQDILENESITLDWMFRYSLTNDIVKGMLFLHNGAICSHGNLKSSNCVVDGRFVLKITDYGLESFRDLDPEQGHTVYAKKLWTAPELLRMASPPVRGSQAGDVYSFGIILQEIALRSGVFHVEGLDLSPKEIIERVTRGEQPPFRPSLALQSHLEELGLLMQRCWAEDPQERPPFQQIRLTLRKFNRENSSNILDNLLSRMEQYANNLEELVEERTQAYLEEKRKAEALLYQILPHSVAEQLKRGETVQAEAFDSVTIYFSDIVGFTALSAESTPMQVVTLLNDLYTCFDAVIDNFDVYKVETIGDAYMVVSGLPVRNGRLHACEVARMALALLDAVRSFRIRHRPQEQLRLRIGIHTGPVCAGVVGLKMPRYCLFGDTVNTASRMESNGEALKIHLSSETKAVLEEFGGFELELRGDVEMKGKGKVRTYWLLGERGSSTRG
#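 Compound pre-incubated 30 min at room temperature on GloSensor-loaded HEK293 cells stably carrying hNpr1 and the pGS-40F cGMP biosensor. Stimulation uses hNppA at 0.1 nM final; luminescence is taken at baseline and 20 min post-agonist.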
# 3T3 cytotox – kills NIH 3T3 cells; AID 1345082; 94,000 compounds, 4.3% hits; NIH 3T3 viability, CellTiter-Glo ATP luminescence, 48-72 h; Potency, µM (series often up to 96.7 µM), for inactives: top-dose activity change, negative = cytotoxicity, most hits filed as inhibitors; further: nearly all actives have a fitted effect of over 55% in size
#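 Luminescent ATP readout (CellTiter-Glo, 10 min RT) after 48 or 72 hr compound exposure of NIH 3T3 cells seeded at 400 cells/well in 1536-well format; quantitative HTS.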
# HEK293 tox – cytotoxic compounds in HEK 293 cells; 94,000 compounds, 6.6% hits; Potency, µM (highest dose often 115 µM), for the others: at the top dose activity change, negative = cytotoxicity, most hits filed as inhibitors; HEK 293 viability, ATP luminescence (CellTiter-Glo), 48-72 h; further: nearly all actives have a fitted effect of over 60% in size
#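 Read-out: CellTiter-Glo ATP luminescence. Cells: HEK 293, 250 cells/well. Exposure: 48 or 72 hr, 37 degree Celsius.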
# An asterisk follows results filed as active; i = inactive; ? = inconclusive; . = no result given; ! = not active in a repeat; [ ] = dose if it differs, or a comment. Unless noted, the call rests on the fitted dose curve; in most records, active means well fitted curve in the direction sought with a large enough effect; inconclusive means small, poorly fitted or top-dose-only effect, or another doubt; inactive means no such curve, though single readings can be large; an effect the other way counts as inactive or inconclusive. On the % scale 0 is the no-effect control and ±100 the full control effect; potency means the concentration at half of the fitted maximal effect.
SMILES,Luciferase inh,NPR1 antag,3T3 cytotox,HEK293 tox
Cc1ccc(CN2CC(C(=O)NCCc3noc(C4CC4)n3)CC2=O)cc1 (centres undefined),.,.,-12%,-27%
CC(=O)N1CCC(NC[C@@H]2C=C(C)[C@H](Cc3nc4ccccc4[nH]3)C[C@H]2C(C)C)CC1,i,-18%[70.6 µM],112µM*,89µM*
CC(C)CCN1CCOc2cc(C(=O)NCc3ccccc3)ccc2C1,i,4%[70.6 µM],?,?
COC(=O)NC1CCN(c2ccc3nnc(C)n3n2)CC1,.,.,-26%[138 µM],-5%[172 µM]
O=C(OCc1ccccc1)N1CCOCC12CCN(Cc1ccccc1)CC2,i,-14%[70.6 µM],?,25µM*
COc1ccc(-c2noc([C@@H]3C[C@H](NCc4ccc(N(C)C)cc4)CN3C)n2)cc1,63µM*,-16%[70.6 µM],50µM*,35µM*
CN(C(=O)CN1C(=O)C(c2ccccc2)=NC12CCCCC2)c1ccccc1,i,-8%,-8%,?
Cc1ccc(C(=O)N2CCCC2C(=O)N2CCC(N3CCCC3=O)CC2)cc1 (centres undefined),.,.,-20%,-3%
Cc1ccc2oc([C@H]3CCN(Cc4ccc(C(=O)O)cc4)C3)nc2c1,71µM*,2%[70.6 µM],?,-7%[172 µM]
CC(C)N1C[C@H](O)C[C@H]1c1nnc2n1CCN(C(=O)c1cnccn1)CC2,i,-20%,-25%,0%
CC1=C(C(=O)Nc2ccccc2)C(c2cc(C)ccc2C)N2C(CC(=O)N3CCCC3)=CSC2=N1 (centres undefined),i,?,?,32µM*
Cc1c(CN(C)Cc2cccc(C(=O)Nc3ccc(C#N)cc3)c2)cnn1C,i,-12%,-29%,50µM*
COc1cccc(CNC(=O)CN2C(=O)NC3(CCC(C(C)(C)C)CC3)C2=O)c1 (centres undefined),i,1%,?,?
CN(C)C(=O)C1CCCN(Cc2cccc(-c3cccs3)c2)C1 (centres undefined),.,.,?,100µM*
CC(=O)N1CCC(Cc2noc(-c3ccc(F)cc3)n2)C1 (centres undefined),i,0%,-6%,-3%
O=C1NCCCCCCN(C(=O)C2CC=CC2)[C@H]2C[C@H](c3nc(Cc4ccccc4)no3)C[C@@H]12,i,-8%,?,?
O=C(Cc1ccc(F)cc1)N1CCC2(CC1)CN(Cc1ccccc1)CC2CO (centres undefined),i,-28%,?,45µM*
CN(C)C(=O)C(C)(C)Oc1nn(Cc2cccc(Cl)c2)c2ccccc12,i,-10%[70.6 µM],?,79µM*
COc1cccc(CN2CCC(Cc3ncc(C)n3Cc3ccccc3)C2)c1 (centres undefined),i,-19%,35µM*,45µM*
CN1CCCC1CCNc1nccc(-c2cnn(-c3ccc(F)cc3)c2)n1 (centres undefined),?,3%,?,45µM*
O=C(NCCOc1ccccc1)c1ccc2c(c1)OCCN(CCC(F)(F)F)C2,40µM*,-10%[70.6 µM],-28%[138 µM],?
CCC(=O)N1CCc2c(C(=O)N3CCN(c4cccc(OC)c4)CC3)cccc21,i,-1%,-12%,?
Cc1ccc(CN2CCC3(CC2)COCCN3C(=O)OCc2ccccc2)o1,i,1%[70.6 µM],45µM*,28µM*
Cc1ccc(CN2CCN(c3cc(C)nc(N)n3)CC2CCO)cc1 (centres undefined),i,-9%,?,?
O=C(NC1CCCN(c2ccnc3ccnn23)C1)c1ccncc1 (centres undefined),.,.,-28%[138 µM],?
SMILES,Luciferase inh,NPR1 antag,3T3 cytotox,HEK293 tox
O=C(C1CC1)N1CCN(c2nccc(Nc3ccccc3Cl)n2)CC1,.,.,22µM*,?
O=C(NCc1ccncc1)c1cc(C2CC2)nc2onc(C3CCCN3)c12 (centres undefined),.,.,?,-14%
COc1ccc(NC(=O)C2=NO[C@@H]3CN(CCc4ccccc4)C[C@H]23)cn1,i,1%[70.6 µM],-23%[138 µM],100µM*
O=C(COc1ccc(Cl)cc1)N1CCN(c2cc(-c3cccs3)[nH]n2)CC1,i,-17%,22µM*,?
C1=C(c2nc(-c3cncnc3)cc3c2ccn3Cc2cccnc2)CCOC1,i,3%[70.6 µM],?,-16%[172 µM]
CCCCCC(=O)Nc1nc2c(s1)C[C@@H]1[C@](C)(CO)[C@H](O)CC[C@@]1(C)[C@@H]2CC(=O)N[C@@H](CO)CC(C)C,i,3%,79µM*,?
CC(C)CNc1ccc2c(n1)C(C)(C(=O)NCCc1cnc[nH]1)CN(Cc1ccccc1)C2 (centres undefined),i,3%,32µM*,?
Cc1ccc(NC(=O)Cn2ccn3nc(-c4ccccc4)c(CO)c3c2=O)cc1F,i,-11%,?,?
c1cnc2nc([C@H]3CCN(C4CCCCC4)C3)[nH]c2c1,28µM*,4%[70.6 µM],2%[230 µM],-14%[230 µM]
CC(C)(C)C(=O)N1CCC(c2nn(-c3ccccc3)c(=O)[nH]2)CC1,50µM*,0%[70.6 µM],-10%[138 µM],?
CN1c2cc(C(=O)Nc3ccc(Oc4ccccc4)cc3)ccc2C(=O)N2CCCCCC21 (centres undefined),?,?,?,10µM*
Cc1ccccc1Cc1c(C)nc2c(C(=O)NCCc3noc(-c4cccnc4)n3)cnn2c1C,.,.,?,89µM*
COc1ccc(CNC(=O)c2nc3cccnc3n(Cc3ccc(OC)cc3)c2=O)cc1,.,.,?,79µM*!
COc1ccccc1CN1Cc2cc(NC(=O)Cc3ccc(F)cc3)ccc2OC(C)C1=O (centres undefined),i,-15%,?,?
COc1ccccc1CC(=O)N1CCCc2ncc(C(=O)N3CCCC[C@@H]3Cc3ccccc3)cc21,i,0%,-35%,?
CC(=O)Nc1ccc(S(=O)(=O)N[C@H]2CO[C@H]3[C@@H]2OC[C@@H]3Nc2nccc(-c3cccs3)n2)cc1,i,?,?,35µM*
CC1(COc2ccccc2)COc2ccc(C(=O)NCCOc3ccccc3)cc2N1 (centres undefined),i,?,?,79µM*
COc1ccc(OC2CCN(C(C)=O)CC2)c(C(=O)NCc2csc(C(C)C)n2)c1,i,8%,i,3%
Cn1ccnc1CN1C(=O)CO[C@H](c2ccc(NC(=O)COc3ccccc3)cc2)[C@H]1CO,?,1%,-26%,-26%
CO[C@H]1C(=O)N(C(C)C)[C@H]1C1CCN(S(=O)(=O)c2cccc3nsnc23)CC1,.,.,-27%,-28%
Cc1ncsc1CN1CCC[C@H]1C(=O)N1CCCCCCNC(=O)CC1,?,0%,-23%,-11%
O=C(NCc1ccc(Cl)cc1)c1noc(-c2ccc(F)cc2)n1,i,1%,-18%,?
COc1ccc(Nc2cnc3ccc(N(C)Cc4cccnc4)nn23)cc1,i,-15%[70.6 µM],?,?
COc1ccc(C(C)NC(=O)C2CCN(C(=O)c3ncn4c3COC(c3ccccc3)C4)CC2)cc1 (centres undefined),28µM*,-12%,-13%,-6%
COCC1CN(C2CCC2)CC12CCN(C(=O)c1ccccc1Cl)CC2 (centres undefined),i,-2%,?,79µM*
